Screening results (PubChem BioAssay)
Shown is part of a subset that was picked to be rich in hits.
C diff growth: inhibitors of Clostridium difficile growth; Clostridium difficile clinical isolate growth, OD600, 24 h; active compounds read low; growth activity, negative = inhibition, % at 16 µg/mL (by protocol); hit rate 0.25% among 86,000; AID 1259249;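 active means mean growth activity at or below -80% and every replicate also at or below -80%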
A number is an active result; 0 = inactive; ! = not confirmed by another sample.

SMILES	C diff growth
COC(=O)[C@@H]1[C@@H](CO)[C@@H]2Cn3c(ccc(-c4cccc(OC)c4)c3=O)[C@@H]2N1CC1CC1	0
O=S(=O)(c1ccccc1)N1C[C@@H]2N[C@H](C1)C2c1ccc(-c2ccccc2)cc1 (stereo not given in full)	0
CNC[C@@H]1OCCCC[C@H](C)Oc2ccc(NC(=O)NC3CCCCC3)cc2C(=O)N([C@H](C)CO)C[C@@H]1C	0
CO[C@H]1CN(C)C(=O)c2ccc(NC(=O)Nc3ccc(Cl)c(Cl)c3)cc2OC[C@H](C)NC[C@@H]1C	-99
C[C@@H]1CCCCO[C@H](CN(C)C(=O)Nc2ccc(F)cc2)[C@@H](C)CN([C@@H](C)CO)C(=O)c2cc(NC(=O)CCCN(C)C)ccc2O1	0
Cc1ccc(S(=O)(=O)Nc2ccc3c(c2)C(=O)N([C@@H](C)CO)C[C@H](C)[C@@H](CN(C)CC2CCCCC2)OCCCC[C@H](C)O3)cc1	0
O=C(c1ccncc1)N1C[C@@H]2N[C@H](C1)C2c1ccc(/C=C/c2ccccc2)cc1 (stereo not given in full)	0
O=S(=O)(c1ccc(F)cc1)N1C[C@@H]2N[C@H](C1)C2c1ccc(/C=C/c2ccccc2)cc1 (stereo not given in full)	-99!
O=C(c1ccc2c(c1)OCO2)N1C[C@@H]2N[C@H](C1)C2c1ccc(/C=C/c2ccccc2)cc1 (stereo not given in full)	0
CO[C@@H]1CN(C)C(=O)c2ccc(NC(=O)Nc3ccc(F)cc3)cc2OC[C@H](C)NC[C@@H]1C	0
CO[C@@H]1CN(C)C(=O)c2ccc(NC(=O)Nc3cc(Cl)cc(Cl)c3)cc2OC[C@H](C)NC[C@@H]1C	-100
O=C(Nc1ccccc1)N1C[C@@H]2N[C@H](C1)[C@@H]2c1ccc(/C=C/c2ccccc2)cc1	-97
O=C(c1ccc(F)cc1)N1C[C@@H]2N[C@H](C1)C2c1ccc(/C=C/c2ccccc2)cc1 (stereo not given in full)	-99!
CO[C@H]1CN(C)C(=O)c2ccc(NC(=O)Nc3ccccc3Cl)cc2OC[C@H](C)NC[C@@H]1C	0
Cc1ccccc1S(=O)(=O)N1C[C@H](O)COC[C@@H]2O[C@@H](CC(=O)NCc3ccccc3Cl)CC[C@H]21	0
CO[C@H]1CN(C)C(=O)c2ccc(NC(=O)Nc3ccccc3)cc2OC[C@H](C)NC[C@@H]1C	0
C[C@@H]1CN([C@H](C)CO)C(=O)c2cc(NC(=O)Nc3ccc(C(F)(F)F)cc3)ccc2O[C@@H](C)CCCCO[C@@H]1CN(C)Cc1ccc2c(c1)OCO2	0
Cn1cnc(S(=O)(=O)N2CC[C@@H]3[C@H]2c2cc(C#CC4CCCC4)ccc2N[C@@H]3CO)c1	0
COc1ccc(CN(C)C[C@@H]2OCCCC[C@@H](C)Oc3ccc(NC(=O)Nc4cccc5ccccc45)cc3C(=O)N([C@H](C)CO)C[C@H]2C)cc1	0
CCC(=O)N1CC2(C1)CN(CC1CCCCC1)[C@@H](CO)c1c2c2ccc(OC)cc2n1C	0
CO[C@H]1CN(C)C(=O)c2ccc(NC(=O)Nc3cc(Cl)cc(Cl)c3)cc2OC[C@H](C)NC[C@@H]1C	0
C/C=C/c1ccc(C2[C@@H]3CN(S(=O)(=O)c4ccc(C)cc4)C[C@H]2N3)cc1 (stereo not given in full)	0
O=C(Nc1ccccc1)N1C[C@@H]2N[C@H](C1)C2c1ccc(-c2ccccc2)cc1 (stereo not given in full)	0
COc1ccc(NC(=O)Nc2ccc3c(c2)C(=O)N([C@@H](C)CO)C[C@@H](C)[C@H](CN(C)Cc2ccc(C(F)(F)F)cc2)OCCCC[C@@H](C)O3)cc1	0
O=C(C[C@H]1C=C[C@@H](NC(=O)Nc2ccc(F)cc2)[C@H](CO)O1)NCc1ccccn1	0
SMILES	C diff growth
CO[C@@H]1CN(C)C(=O)c2ccc(NC(=O)Nc3ccccc3)cc2OC[C@H](C)NC[C@@H]1C	0
CCCNC(=O)N1CCC2(CC1)CN(C(C)=O)[C@H](CO)c1[nH]c3cc(OC)ccc3c12	0
COc1ccc(CN(C)C[C@H]2OCCCC[C@H](C)Oc3ccc(NC(=O)Nc4cccc5ccccc45)cc3C(=O)N([C@@H](C)CO)C[C@H]2C)cc1	0
COc1ccccc1NC(=O)N1C[C@@H]2N[C@H](C1)C2c1ccc(/C=C/c2ccccc2)cc1 (stereo not given in full)	0
CO[C@H]1CN(C)C(=O)c2ccc(NC(=O)Nc3ccc(Cl)c(Cl)c3)cc2OC[C@H](C)NC[C@H]1C	-97
COc1ccc(CN(C)C[C@@H]2OCCCC[C@H](C)Oc3ccc(NC(=O)Nc4cccc5ccccc45)cc3C(=O)N([C@H](C)CO)C[C@H]2C)cc1	-94
C[C@@H]1CCCCO[C@@H](CN(C)S(=O)(=O)c2cccs2)[C@H](C)CN([C@@H](C)CO)C(=O)c2cc(NC(=O)Cc3ccccc3)ccc2O1	0
CO[C@H]1CN(C)C(=O)c2ccc(NC(=O)Nc3ccccc3)cc2OC[C@@H](C)NC[C@@H]1C	0
